# Test results reported in PubChem BioAssay AID598 (SRMLSC, 2007).
# Screen size: about 85,000 compounds; about 5,100 (6%) were called active. The sample as a whole holds a higher share of actives than the screen did. Unmarked numbers belong to inactive results.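 Rule for the calls: active = viability at or below 40%; inactive = viability above 40%.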
# Assay: H69AR cell viability reduction – human, 86K library, primary screen (AID 598);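 note: multidrug resistant small cell line overexpressing MRP-1 efflux transporter; 100% = mean luminescence of untreated control wells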
# Settings: H69AR lung tumor viability, ATP luminescence, 72 h; at 10 µM; active compounds read low
row,SMILES,viability
1,CC(=O)c1ccc(Oc2cc(C)nc(-n3nc(C)cc3C)n2)cc1,23.4% (active)
2,CCCc1nc2sc3c(c2c(=O)n1NC(=O)CCCl)CCCC3,36% (active)
3,O=C(NCC1CCC(C(=O)O)CC1)OCc1ccccc1 (stereo not given),98.5%
4,COc1ccc(-c2cc(C(=O)NCc3ccco3)no2)cc1OC,100%
5,CC(C)NC(=O)C(=O)NCCN1CCN(S(=O)(=O)c2ccc(Cl)cc2)CC1,94.6%
6,CC(=O)Nc1ccc(S(=O)(=O)N2CCN(C(=O)c3ccccc3F)CC2)cc1,85.2%
7,O=C(NCCSCc1ccccc1)c1ccc(Cl)c(S(=O)(=O)N2CCOCC2)c1,72.6%
8,Cn1c(=O)c2c(SCC(=O)N3CCOCC3)nc(C3CC3)nc2n(C)c1=O,81.8%
9,C=C1c2cc(CC)ccc2NC(=O)N1c1ccc(C)cc1,91.4%
10,Cc1ccc(C(=O)NCC2CCCO2)o1 (stereo not given),93.7%
11,COc1ccc(C2(CNC(=O)C(c3ccccc3)c3ccccc3)CCOCC2)cc1OC,74.8%
12,CC(C)CCNc1nc(N2CCCC2)c2c(c1C#N)CCN(C)C2,1.84% (active)
13,CCOc1ccccc1Nc1nnc(SCC(=O)Nc2cc(C)on2)s1,71.1%
14,CCCc1[nH]nc2c1C(c1ccc(Br)s1)C(C#N)=C(N)O2 (stereo not given),1.42% (active)
15,Cc1onc(-c2ccccc2Cl)c1C(=O)OCC(=O)c1ccccc1,97%
16,CC(C)(C)n1nnnc1C(c1ccc(Cl)cc1)N1CCSCC1 (stereo not given),82.5%
17,O=c1onc(-c2cccs2)n1Cc1ccccc1,95.9%
18,CCOC(=O)C1=C(CSc2nnnn2C)N(C)C(=O)NC1c1ccccc1 (stereo not given),93.1%
19,COc1ccccc1-c1c(C)nn2c(C)c(C(C)=O)cnc12,89.8%
20,COc1cc(C(=O)N(Cc2ccc(N(C)C)cc2)C2CCS(=O)(=O)C2)cc(OC)c1OC (stereo not given),80.1%

row,SMILES,viability
1,CCOc1cc(N2CCOCC2)c(OCC)cc1NC(=O)COC(=O)[C@H](Cc1c[nH]c2ccccc12)NC(C)=O,71.8%
2,COC(=O)c1ccc(NC(=O)C23CC4CC(C2)CC(n2cnc(Cl)n2)(C4)C3)cc1,72.7%
3,CCCc1[nH]nc2c1C(c1ccc(OC(=O)c3ccco3)cc1)C(C#N)=C(N)O2 (stereo not given),97.7%
4,CS(=O)(=O)N(CC(O)Cn1c2ccccc2c2ccccc21)c1cccc2ccccc12 (stereo not given),1.71% (active)
5,CCOC(=O)c1cccc(NC(=O)CN(c2ccc(C)cc2)S(=O)(=O)c2c(C)noc2C)c1,24% (active)
6,CC(C)NS(=O)(=O)c1ccc(NC(=O)C2CCCCC2)cc1,109%
7,Cc1ccc(-c2csc(SCC(=O)Nc3cc(C)on3)n2)cc1,87.9%
8,CC1CCc2sc3nc(N4CCN(CCO)CC4)n4ncnc4c3c2C1 (stereo not given),33.1% (active)
9,Cc1ccccc1-n1c(C)cc(/C=C2\NC(=O)NC2=O)c1C,85.6%
10,CCCCNC(=O)C1CCCNC1=O (stereo not given),98.9%
11,O=C(CSCc1ccc(Cl)cc1)N1CCCCC1,93.6%
12,COc1ccc(C(=O)OCC(=O)NCC2CCCCC2)cc1S(=O)(=O)N1CCCc2ccccc21,72.3%
13,O=C(Nc1cc2ccccc2oc1=O)C1CCCCC1,98.1%
14,Cc1cccc(S(=O)(=O)CC(=O)Nc2nc(-c3ccccc3)cs2)c1,99.7%
15,CSc1nc(N)c(C#N)c(-c2ccccc2Cl)c1C#N,21.8% (active)
16,COc1ccc(/C(O)=C2\C(=O)C(=O)N(Cc3ccco3)C2c2ccc(OC)cc2OC)cc1 (stereo not given),97.1%
17,CC1CCCN(C(C(=O)Nc2ccc(C(C)C)cc2)c2ccc3c(c2)OCO3)C1 (stereo not given),59.6%
18,O=C(Cn1cnc2c(nnn2Cc2ccc(F)cc2)c1=O)NCc1ccc2c(c1)OCO2,95.8%
19,O=C(N/N=C\c1cccc(Br)c1)c1ccccc1-n1cccc1,93.7%
20,COc1ccc(C2CC(c3ccccc3)Nc3ncnn32)cc1 (stereo not given),90.5%

row,SMILES,viability
1,CCOc1ccccc1N=C1NC(=O)CS1,85.9%
2,CCOc1ccc2[nH]c(=O)c(CN(Cc3nnnn3CCc3ccccc3)CC3CCCO3)cc2c1 (stereo not given),85.5%
3,O=C(COc1ccc(Cl)cc1)NCCSc1ccccc1,95.3%
4,CC1(C)Cc2c(sc3nc(SCC(=O)NCc4ccccc4)n(-c4ccccc4)c(=O)c23)CS1,24.1% (active)
5,COc1ccccc1-c1nc(C#N)c(N2CCC(C(N)=O)CC2)o1,95.8%
6,COC(=O)Cn1nc(-c2ccccc2)c2cc(Cl)ccc21,98.3%
7,Cc1ccc(NC(=O)N2CCC(O)(c3cccnc3)CC2)cc1,78.4%
8,O=C(Nc1nnc(C2CC2)s1)c1ccccn1,81%
9,Cc1nc(NCCN)c(C#N)c2c1COC(C)(C)C2,85%
10,CC(C)(C)c1cc(=O)n2c(nc3ccccc32)[nH]1,75.5%
11,Cc1cc(NC(=O)CCC(=O)N(CC(=O)NCC2CCCO2)c2ccccc2C)no1 (stereo not given),100%
12,O=C(C(c1ccccc1)c1ccccc1)N1CCN(CC(O)COc2ccccc2)CC1 (stereo not given),27.1% (active)
13,O=C(CN1CCN(C(=O)c2ccco2)CC1)Nc1ccc(Cl)c(C(F)(F)F)c1,19.9% (active)
14,Cc1cc(Cl)c(S(=O)(=O)N(C)C)cc1OCC(N)=O,96%
15,c1coc(-c2nc3nc4ccccc4n3nc2-c2ccco2)c1,82.6%
16,O=C(NC(C(=O)NCCN1CCOCC1)C12CC3CC(CC(C3)C1)C2)C1CCCCC1 (stereo not given),90.9%
17,CCOc1ccc(NC(=O)c2ccccc2NS(C)(=O)=O)cc1,94.1%
18,CCCCN(CCCC)C(=O)CCS(=O)(=O)c1ccc2c(c1)n(C)c(=O)c(=O)n2C,70.2%
19,N=c1n(Cc2ccc(Cl)cc2)c2ccccc2n1CC(O)c1ccco1 (stereo not given),14.7% (active)
20,COc1cccc(OCC(=O)Nc2ccccc2C(N)=O)c1,85.5%
